Compound activity from PubChem.
SARS 3CLpro inh: SARS-CoV 3CLpro protease inhibitors, primary screen, biochemical, quenched FRET. recombinant SARS-CoV 3CLpro, quenched FRET peptide cleavage. actives 0.14% (n = 290,000). inhibition, % at 6 µM. AID 1706, 2009. Replicase polyprotein 1ab (Severe acute respiratory syndrome coronavirus), P0C6X7; in the data active means inhibition above about 12%
GDH-TPI counter: GDH-TPI coupling enzyme inhibitors, primary screen, artefact control for M. tuberculosis FBA inhibitor project, biochemical, absorbance, full deck; inhibition, % at 4.8 µM; GDH-TPI coupled enzyme counterscreen, NADH absorbance; actives 1.2% (n = 360,000); in the data active means inhibition above about 30%
PrPC TRFRET: inhibitors of human cell surface prion protein PrPC, primary screen, cell-based, TR-FRET. Major prion protein (Homo sapiens), P04156. TR-FRET read-out. inhibition, % at 13.8 µM. actives 0.43% (n = 370,000). AID 720596, 2013; in the data active means inhibition above about 24%
Vc quorum ag: inducers of Vibrio cholerae quorum light production without autoinducers, primary screen, BH1578 luxS cqsA deficient, single point | V. cholerae BH1578 lux reporter, luminescence, 6 h | activation, % at 18.7 µM | actives 0.16% (n = 350,000) | AID 588436, 2011; in the data active means activation mostly above about 9.7%, no sharp cut-off
Mtb FBA inh: Mtb FBA enzyme inhibitors, primary screen, biochemical, fluorescence, strain H37Rv | purified M. tuberculosis FBA, fluorescence read-out | inhibition, % at 1 µM | actives 2.3% (n = 360,000); in the data active means inhibition above about 27%
Target sequence (P9WQA3 whole entry, looked up): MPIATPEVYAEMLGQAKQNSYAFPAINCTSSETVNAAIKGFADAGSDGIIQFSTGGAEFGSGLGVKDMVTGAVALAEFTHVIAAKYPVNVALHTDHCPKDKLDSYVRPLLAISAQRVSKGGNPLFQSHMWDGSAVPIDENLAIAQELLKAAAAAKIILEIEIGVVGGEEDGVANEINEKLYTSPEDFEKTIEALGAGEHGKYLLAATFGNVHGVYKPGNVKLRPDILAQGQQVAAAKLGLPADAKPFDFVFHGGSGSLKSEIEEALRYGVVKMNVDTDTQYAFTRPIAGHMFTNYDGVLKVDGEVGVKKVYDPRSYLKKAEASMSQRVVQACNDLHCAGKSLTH
Hits are given with their value; - = inactive; . = not tested or not shown; + = active, no number. Most compounds without a hit are left out; they make up all but 3.9% or so of the library.

SMILES | SARS 3CLpro inh | GDH-TPI counter | PrPC TRFRET | Vc quorum ag | Mtb FBA inh
COC(=O)c1sc(=S)n(Cc2ccccc2)c1C | - | 46.2 | - | - | -
Cc1ccc(C)c(NC(=S)Nc2cccc3cnccc23)c1 | - | - | - | - | -
Cc1ccc(S(=O)(=O)Oc2ccc(C)cc2/C=N/N=C2\NC(=O)C(C)S2)cc1 (stereo not drawn) | - | 38.1 | - | - | -
Cc1cc(S(=O)(=O)ON2C(=O)c3ccccc3C2=O)ccc1F | - | - | - | - | 37
BrC(=C\c1ccccc1)/C=N/Nc1ccc2nncn2n1 | - | 32 | - | - | -
COc1ccc2nc(NC(=O)c3ccc(NS(=O)(=O)c4cccs4)cc3)sc2c1 | - | 40 | - | - | -
CN(C)c1ncnc2c1ncn2[C@H]1CN(Cc2cccnc2)C[C@@H](CO)O1 | . | - | - | - | -
CCOC(=O)N1CCN(C(=O)COC(=O)C2CCN(S(=O)(=O)c3c(Cl)cccc3Cl)CC2)CC1 | . | - | - | - | -
NC(=O)N/N=C/c1ccc(-c2ccc(S(=O)(=O)Nc3ncccn3)cc2)o1 | . | 37.0 | - | - | -
Cc1cccc(NC(=O)c2cc(S(=O)(=O)N(C)c3ccc(F)cc3)ccc2Cl)n1 | . | - | - | - | -
O=C(N/N=C/C(Br)=C/c1ccccc1)c1ccccc1F | - | 32 | - | - | -
O=c1[nH]ncc(N/N=C\c2ccc(O)cc2O)c1Cl | - | 38 | - | - | -
COc1ccc(NC(=S)NC2CCCCC2)cn1 | - | - | - | - | -
O=C1C=CC2=C3c4cc(O)c(O)cc4CC3(O)COC2=C1O (stereo not drawn) | . | - | 25 | - | -
Cc1cc(N2CCOCC2)nc2ccc(NC(=S)NCCC(C)C)cc12 | - | - | - | - | 28
COC(=O)c1cccc(OC[C@@H](O)CN2CCC(C(O)(c3ccccc3)c3ccccc3)CC2)c1 | . | . | - | . | .
O=C(Nc1nc2ccccc2n1CCN1CCOCC1)c1cn(-c2ccccc2)nc1-c1ccccc1 | - | 42 | - | - | -
CCOC(=O)CC1C(=O)NCCN1C(=O)c1cc2c(=O)n3cccc(C)c3nc2s1 (stereo not drawn) | - | - | - | - | 162.5
O=c1c(O)c(-c2cc(O)c(O)c(O)c2)oc2cc(O)cc(O)c12 | . | 32.4 | - | - | -
CC1(C)CC(=O)C(CSC(=O)c2ccccc2)C(=O)C1 | . | - | - | - | -
CCN(C(=O)CCc1nnc2ccc(NCc3ccco3)nn12)c1ccccc1 | - | - | - | - | -
COc1cc([N+](=O)[O-])cc(/C=N/NC(=O)c2ccc(C)nc2)c1O | - | 37.1 | - | - | -
CCOC(=O)CSc1nc2c(sc(=S)n2-c2ccc(CC)cc2)c(=O)[nH]1 | - | 33 | - | - | -
COc1cc(NC(=O)COn2nnc3ccc(S(C)(=O)=O)cc32)cc(OC)c1 | - | - | - | - | -
COc1ccccc1C(C(=O)c1ccccc1)c1ccc(O)cc1 (stereo not drawn) | . | . | - | . | .
SMILES | SARS 3CLpro inh | GDH-TPI counter | PrPC TRFRET | Vc quorum ag | Mtb FBA inh
COc1cc(/C=N/n2cnnc2-n2nc(C)cc2C)cc([N+](=O)[O-])c1O | - | 38 | - | - | -
O=[N+]([O-])c1ccc(-c2nc(-c3cccs3)c(-c3cccs3)[nH]2)cc1 | - | - | - | - | -
Cc1nc(N/N=C/c2ccc(O)cc2O)cc(N2CCOCC2)n1 | - | 64 | - | - | -
CCNC(=S)NNC(=O)c1cc(-c2ccc(OCC)cc2)nc2ccccc12 | - | 37.2 | - | - | -
C=CCN=C1NC(CCc2ccccc2)C(C(=O)OC)=C(C)N1C (stereo not drawn) | . | . | - | . | .
COc1ccc(N2Cc3ccc(OC)c(OC)c3C2=O)cc1 | - | - | - | - | -
Cc1[nH]nc2c1C(c1ccc(F)cc1)N(Cc1ccccc1)C2=O (stereo not drawn) | . | . | - | . | .
Cc1cc(/C=C(/C#N)c2cccc(F)c2)c(C)n1-c1cccnc1 | - | 38.2 | - | - | -
O=C(CCc1c[nH]c2ccccc12)N/N=C/c1ccc2c(c1)OCO2 | - | 38 | - | - | -
COC(=O)C[C@@H]1CC[C@@H](NS(=O)(=O)c2ccc(OC)cc2)[C@@H](CO)O1 | . | . | - | . | .
COc1ccc(C(=O)Nc2nnc(-c3ccco3)s2)cc1 | - | 46 | - | - | -
